In assay [1] the target is Cytochrome P450 2C19 (Homo sapiens) (UniProt P33261). The experiment in a line: qHTS Assay for Inhibitors and Substrates of Cytochrome P450 2C19 (AID 899). Note: potency is the fitted concentration of half-maximal effect; nearly all actives have a fitted effect of over 60% in size. As to conditions: recombinant CYP2C19, luciferin-H EGE luminescence; series mostly up to 57.1 µM. The procedure, abridged:
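5nM enzyme + 10uM Luciferin-H EGE (=KM), 50mM KPO4; cpd pin-transferred, 10 min 37C; NADPH regen, 60 min 37C; stopped w/ luciferin detection reagent, 20 min; luminescence. Normalized to 57uM ketoconazole (AC100).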

Assay [2] deals with Cytochrome P450 2C9 (Homo sapiens) (UniProt P11712). The assay can be described thus: qHTS Assay for Inhibitors and Substrates of Cytochrome P450 2C9 (AID 883). Note: nearly all actives have a fitted effect of over 60% in size. Conditions: recombinant CYP2C9, luciferin-H luminescence, 60 min; series mostly up to 57.1 µM. The method in brief:
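Inhibition of CYP2C9 is scored as loss of luminescence, with 57uM sulphaphenazole defining 100% inhibition. Substrate Luciferin-H is used at 100uM, equal to its KM; enzyme at 10nM in 25mM KPO4, 60 min at 37C with NADPH regeneration.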
On the technique in general: Quantitative high-throughput screening tests each substance at several concentrations.

In assay [3] the target is Cytochrome P450 2D6 (Homo sapiens) (UniProt P10635). The assay can be described thus: qHTS Assay for Inhibitors and Substrates of Cytochrome P450 2D6 (AID 891). Note: potency is the fitted concentration of half-maximal effect; nearly all actives have a fitted effect of over 60% in size. Conditions: recombinant CYP2D6, luciferin-ME EGE luminescence; series mostly up to 57.1 µM. The procedure, abridged:
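Luminescent read-out of luciferin formed by 5 nM human CYP2D6 demethylating 30 uM Luciferin-ME EGE (Km level) over 60 min at room temperature after NADPH regeneration addition. Data normalized to full inhibition by 1.43 uM quinidine.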

Assay [4] has as its target DNA dC->dU-editing enzyme APOBEC-3G (Homo sapiens) (UniProt Q9HC16). The assay can be described thus: qHTS for inhibitors of Vif-A3G interactions: Validation (AID 588379). Conditions: Vif-A3G protein interaction assay; series mostly up to 46.1 µM. The procedure, abridged: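 Yellow fluorescence (Ex 488, Em 500-530) of Vif-coexpressing HeLa A3G-eYFP cells, scanned by Acumen cytometer, reports blocked A3G degradation. Cells plated at 700/well overnight at 37 deg C before compound addition, then a further overnight compound incubation at 37 deg C.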

Assay [5] can be described thus: NCATS anti-infectives library activity on HEK293 viability as a counter-qHTS vs the C. elegans viability qHTS (AID 1745854). Conditions: HEK293 viability counter-screen; series mostly up to 41.8 µM. The procedure, abridged: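 CellTiter-Glo luminescence, read on a CCD imager, scored viability of HEK293 cells after 24 hr compound exposure at 37C. Library tested in several concentrations, 1:5 steps, up to 41.7 uM; digitonin served as control.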

Assay [6] is described as follows: NCATS anti-infectives library activity on the primary C. elegans qHTS viability assay (AID 1745855; calls by dose curve). Conditions: C. elegans worm area imaging, day 7; series mostly up to 41.8 µM. The procedure, abridged: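 Titration-based screen in worms: eggs hatched overnight in M9, L1 larvae fed TOP10 capsules in S medium with compound, incubated 21 °C for 7 days; fluorescent objects gated by size and intensity at days 0, 3 and 7.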

A short description of assay [7]: G06 Cancer Cell Toxicity qHTS against the NCATS CANVASS Library (AID 1347368). Note: nearly all actives have a fitted effect of over 60% in size. As to conditions: G06 dog glioma cells, viability ATP luminescence, 72 h; series mostly up to 46.1 µM. The method in brief:
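ATP luminescence (CellTiterGlo) readout of cytotoxicity. Canine G06 glioma cells, 500/well, 72 hr incubation at 37C with compounds; bortezomib titration served as control.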

Assay [8] in a line: qHTS for Hypoxia signaling pathway (HIF-1) agonists against the NCATS CANVASS Library (AID 1347375). As to conditions: HRE-bla ME-180 cells, HIF-1 beta-lactamase reporter, 17 h; series mostly up to 38.3 µM. The method in brief: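 Read-out: beta-lactamase FRET (CCF4-AM, ex 405, em 460 and 530 nm) after 2 h at room temperature. ME-180 cells stably carrying HRE-bla were treated 17 h at 37C with compounds in an 11-point concentration series.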

A short description of assay [9]: Secretion counterscreen for inhibitors of the SERCaMP assay screened against the NCATS CANVASS Library (AID 1347390).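 Note: light from luciferase secreted into medium read as a measure of general secretion.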 As to conditions: SH-SY5Y constitutive GLuc secretion, luminescence, 20 h; series mostly up to 76.6 µM. The procedure, abridged: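 SH-SY5Y-GLuc STOP cells; 4 h attach; cpds 0.001 - 77 uM (qHTS, 11 pts), 20 h 37C/5% CO2; coelenterazine in glow buffer; luminescence, 5 s exposure.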
Background: A counterscreen serves to expose hits that act by an unwanted route or on another target.

Assay [10] can be described thus: qHTS for inhibitors of ER calcium dysfunction: SERCaMP assay screened against the NCATS CANVASS Library (AID 1347393).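 Note: lower secreted reporter signal means inhibitor of ER calcium depletion; nearly all actives have a fitted effect of over 40% in size.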 Conditions: SH-SY5Y GLuc-SERCaMP (Gaussia luciferase released on ER calcium loss) secretion, thapsigargin, luminescence; series mostly up to 76.6 µM. The method in brief: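 Thapsigargin-induced ER calcium depletion drives GLuc-SERCaMP secretion from SH-SY5Y cells; compounds given 16 h beforehand were scored by lowered coelenterazine luminescence after 4 h challenge.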

Assay [11] has as its target DNA repair nuclease/redox regulator APEX1 (Homo sapiens) (UniProt P27695). The assay can be described thus: qHTS Validation Assay for Inhibitors of the Human Apurinic/apyrimidinic Endonuclease 1 (APE1) (AID 1705;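 note: TAMRA fluorescence gain over two minutes as APE1 cuts a quenched THF abasic duplex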). As to conditions: purified APE1 endonuclease activity, fluorescence, titration; series mostly up to 57.1 µM. The procedure, abridged:
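qHTS, 1536-well. APE1 + cpd 15 min RT → 50 nM TAMRA/BHQ-2 THF-abasic dsDNA substrate → kinetic fluorescence, 3 reads/60 s; delta(read3−read1) = reaction progress. No-enzyme buffer = negative control.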

Assay [12] is described as follows: Counterscreen for APE1 Inhibitors: Fluorescent Dye Displacement Validation Assay (AID 1707). Conditions: fluorescent dye displacement from DNA; series mostly up to 57.1 µM. The method in brief: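 Endpoint fluorescence read at 480 nm excitation / 540 nm emission; DNA-binding compounds lower signal by displacing 250 nM Thiazole Orange from 50 nM dsDNA containing a tetrahydrofuran abasic site, Tris-HCl pH7.5 buffer with NaCl and MgCl2.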

Assay [13] can be described thus: qHTS for differential inhibitors of proliferation of Plasmodium falciparum line Dd2 (AID 1882).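 Note: compound exposure of 72 h on infected erythrocytes; nearly all actives have a fitted effect of over 65% in size.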 As to conditions: Potency: Plasmodium falciparum Dd2 proliferation inhibition; series mostly up to 28.7 µM. The method in brief:
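RBC culture, 0.3% parasitemia / 2.5% Hct final; cpd added by pin tool in DMSO; 72 h, 37 C, 5% CO2; lysis buffer + SYBR Green I, o/n RT dark; FI 485/535; norm. to artemisinin 0.29 uM and DMSO.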

The nature of assay [14]: qHTS Assay for Modulators of Human Peripheral Myelin Protein 22 (PMP22) Expression/Activity (AID 1967; active = well fitted curve in the direction sought with a large enough effect in the signal ratio; the % refers to the signal ratio). Conditions: Cell-based PMP22 reporter, dual-color luciferase ratio, mouse Pmp22 promoter in mouse Schwann cells; series mostly up to 115 µM. The procedure, abridged: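 Luminescence ratio of Pmp22 promoter-driven green luciferase to EF-alpha-driven red luciferase, in engineered mouse MSC80 Schwann cells, served as read-out. Compounds were incubated 24h; untreated cells defined 0% Activity; curves were classified by r2, magnitude and activity.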

For assay [15], the target named is Ferritin light chain (Equus caballus) (UniProt P02791). The assay can be described thus: qHTS Validation Assay for Identification of Novel General Anesthetics (AID 2323). As to conditions: horse apoferritin, anesthetic-site fluorescent probe displacement; series mostly up to 76.9 µM. The method in brief: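 Fluorescence at 535 nm (excitation 380 nm) reported loss of 1-AMA binding to horse-spleen apoferritin (10 uM) in PBS with 50% saturated 1-aminoanthracene, after 10 min room-temperature incubation with compound; values from Hill fits of normalized response.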

The target of assay [16] is ATP-dependent DNA helicase Q1 (Homo sapiens) (UniProt P46063). The assay can be described thus: qHTS Validation Assay for Inhibitors of RecQ-Like Dna Helicase 1 (RECQ1) (AID 2353). Conditions: recombinant RECQ1 helicase DNA unwinding assay; series mostly up to 25.6 µM. The method in brief:
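RECQ1T1 50 nM; forked duplex (20 bp + 30-nt ss tails) 200 nM, ATP 2 mM final; pH 8.0, 2 mM MgCl2, 2.5 ug/ml poly(dI-dC); 15 min compound preincubation; discontinuous kinetic read over 2 h at RT.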

The nature of assay [17]: Validation screen for small molecules that induce DNA re-replication in MCF 10A normal breast cells (AID 463097). Note: nearly all actives have a fitted effect of over 60% in size. Conditions: MCF 10A cells, DNA re-replication phenotype imaging; series mostly up to 46.1 µM. The method in brief: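 Image-based qHTS: normal breast cells are incubated with compound for 48 hr, stained with Hoechst, and scanned for total nuclear fluorescence. Compounds raising the fraction of nuclei with elevated DNA content count as re-replication inducers.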

Assay [18] is described as follows: Quantitative high throughput screen for delayed death inhibitors of the malarial parasite plastid, 96 hour incubation (AID 488745).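 Note: luciferase-expressing P. falciparum in erythrocytes at 2% hematocrit and 0.1% parasitemia; nearly all actives have a fitted effect of over 70% in size.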 Conditions: Plasmodium falciparum growth; series mostly up to 28.7 µM. The method in brief:
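Luciferase-expressing P. falciparum, infected RBCs 2% Hct/0.1% parasitemia (final); 96 h cpd exposure, 37 C, 5% CO2; RPMI 1640 + 0.5% Albumax, bicarbonate, gentamycin. Readout: luminescence loss = growth inhibition.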

Assay [19] deals with N-terminal Xaa-Pro-Lys N-methyltransferase 1 (Homo sapiens) (UniProt Q9BV86). The assay can be described thus: qHTS Assay for Inhibitors of N-terminal methyltransferase 1 (NTMT1): LOPAC validation of the NTMT1 SAHH-coupled ThioGlo3 Assay (AID 1347143).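 Note: SAH from peptide methylation measured as thiol fluorescence via SAHH coupling and ThioGlo3; nearly all actives have a fitted effect of over 70% in size.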 Conditions: recombinant NTMT1, SAHH-coupled ThioGlo3 fluorescence; series mostly up to 114 µM. The method in brief: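 NTMT1 125nM + cpds (various conc.), 1 min RT; add SAM 100uM/SAHH 10uM/ThioGlo3 15uM (addition mix). SAHH-coupled thiol detection, Ex340/Em450, t0 and 30 min RT; signal normalized to background. LOPAC 1280-cpd pilot.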

Assay [20] has as its target Arylsulfatase A (Homo sapiens) (UniProt P15289). The assay can be described thus: qHTS screen for enhancers of Arylsulfatase A (ASA1): LOPAC Validation Assay (AID 720538). As to conditions: ASA enzyme activity, LOPAC qHTS enhancer assay; series mostly up to 57.5 µM. The procedure, abridged:
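MLD patient fibroblasts (SV40, ASA-I179S), 1536-well; adhere 6 hrs; cpd 48h, 37 degree C, 5% CO2; pNCS 0.5mM final in lysis buffer, 14h RT; stop 1N NaOH final; fluor. Ex525/Em598.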

Where “and” joins values, the source holds several entries; their conditions need not be identical. Equal entries are not always repeated. Inconclusive results are not listed. Calls of active or inactive are those of the source. Unless noted, calls come from the whole dose curve; as a rule, active = well fitted curve in the direction sought with a large enough effect; inconclusive = small, poorly fitted or top-dose-only effect, or another doubt; inactive = no such curve, though single readings can be large; an effect the other way counts as inactive or inconclusive.

Sequence of Arylsulfatase A (Homo sapiens) (P15289 whole entry, looked up): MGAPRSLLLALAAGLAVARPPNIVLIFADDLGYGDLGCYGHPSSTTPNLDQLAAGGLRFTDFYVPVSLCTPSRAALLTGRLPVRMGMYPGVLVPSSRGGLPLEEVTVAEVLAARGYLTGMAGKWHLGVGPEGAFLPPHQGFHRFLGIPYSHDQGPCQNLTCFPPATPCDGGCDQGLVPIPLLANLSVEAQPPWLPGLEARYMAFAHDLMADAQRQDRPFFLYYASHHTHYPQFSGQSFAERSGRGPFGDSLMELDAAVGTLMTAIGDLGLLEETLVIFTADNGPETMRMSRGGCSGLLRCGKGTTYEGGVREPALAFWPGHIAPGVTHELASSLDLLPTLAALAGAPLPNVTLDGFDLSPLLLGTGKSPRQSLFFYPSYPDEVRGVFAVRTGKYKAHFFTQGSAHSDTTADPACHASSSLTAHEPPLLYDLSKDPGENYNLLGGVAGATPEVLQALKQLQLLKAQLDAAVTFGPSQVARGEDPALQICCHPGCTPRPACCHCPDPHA
Sequence of Cytochrome P450 2D6 (Homo sapiens) (P10635 whole entry, looked up): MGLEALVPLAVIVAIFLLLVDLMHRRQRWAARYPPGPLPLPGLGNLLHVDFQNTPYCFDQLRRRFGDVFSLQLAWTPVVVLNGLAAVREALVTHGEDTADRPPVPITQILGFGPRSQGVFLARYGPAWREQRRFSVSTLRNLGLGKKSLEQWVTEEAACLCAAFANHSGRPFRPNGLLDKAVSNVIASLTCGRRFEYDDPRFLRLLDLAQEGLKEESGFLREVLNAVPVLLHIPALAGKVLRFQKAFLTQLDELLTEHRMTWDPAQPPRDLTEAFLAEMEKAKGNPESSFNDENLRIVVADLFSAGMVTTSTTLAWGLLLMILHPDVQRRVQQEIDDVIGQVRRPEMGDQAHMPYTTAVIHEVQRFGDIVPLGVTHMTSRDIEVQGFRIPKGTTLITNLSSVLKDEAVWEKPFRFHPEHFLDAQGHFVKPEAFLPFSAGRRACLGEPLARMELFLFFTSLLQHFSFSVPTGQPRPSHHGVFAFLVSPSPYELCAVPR
Sequence of ATP-dependent DNA helicase Q1 (Homo sapiens) (P46063 whole entry, looked up): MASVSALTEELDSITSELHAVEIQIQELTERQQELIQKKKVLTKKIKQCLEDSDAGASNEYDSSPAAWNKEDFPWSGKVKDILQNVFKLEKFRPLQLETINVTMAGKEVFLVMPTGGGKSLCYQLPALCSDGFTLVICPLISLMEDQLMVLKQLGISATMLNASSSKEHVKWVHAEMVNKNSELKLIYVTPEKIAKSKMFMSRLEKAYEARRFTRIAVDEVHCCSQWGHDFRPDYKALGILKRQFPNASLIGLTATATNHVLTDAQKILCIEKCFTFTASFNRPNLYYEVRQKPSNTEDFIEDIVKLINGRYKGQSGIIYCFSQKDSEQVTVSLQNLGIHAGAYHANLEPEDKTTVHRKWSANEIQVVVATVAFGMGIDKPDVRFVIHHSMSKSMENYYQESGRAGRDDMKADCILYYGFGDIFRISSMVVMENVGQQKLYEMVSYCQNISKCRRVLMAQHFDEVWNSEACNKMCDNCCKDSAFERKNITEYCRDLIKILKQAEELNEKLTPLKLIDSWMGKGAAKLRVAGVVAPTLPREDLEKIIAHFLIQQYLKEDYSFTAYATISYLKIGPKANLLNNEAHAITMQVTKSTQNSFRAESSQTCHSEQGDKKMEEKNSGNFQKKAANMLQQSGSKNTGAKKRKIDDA
Sequence of Ferritin light chain (Equus caballus) (P02791 2-175 limits assumed): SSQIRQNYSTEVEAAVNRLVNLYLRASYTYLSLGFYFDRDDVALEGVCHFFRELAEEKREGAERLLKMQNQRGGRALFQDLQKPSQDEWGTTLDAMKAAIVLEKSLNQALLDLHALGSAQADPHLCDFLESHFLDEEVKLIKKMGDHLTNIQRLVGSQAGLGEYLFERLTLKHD
Sequence of Cytochrome P450 2C9 (Homo sapiens) (P11712 whole entry, looked up): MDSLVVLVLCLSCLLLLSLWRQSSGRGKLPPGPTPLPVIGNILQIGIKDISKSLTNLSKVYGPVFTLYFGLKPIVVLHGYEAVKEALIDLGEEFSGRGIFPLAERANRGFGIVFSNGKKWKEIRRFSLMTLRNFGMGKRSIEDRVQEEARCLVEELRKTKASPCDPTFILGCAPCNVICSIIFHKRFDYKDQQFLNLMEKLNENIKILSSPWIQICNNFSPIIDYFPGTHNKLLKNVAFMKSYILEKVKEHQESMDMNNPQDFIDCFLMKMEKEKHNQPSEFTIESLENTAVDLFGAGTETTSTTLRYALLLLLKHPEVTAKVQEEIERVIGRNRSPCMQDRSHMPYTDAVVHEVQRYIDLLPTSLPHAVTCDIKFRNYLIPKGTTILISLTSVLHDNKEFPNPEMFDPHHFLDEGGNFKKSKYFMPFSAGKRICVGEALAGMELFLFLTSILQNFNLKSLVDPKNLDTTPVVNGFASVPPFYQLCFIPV
Sequence of N-terminal Xaa-Pro-Lys N-methyltransferase 1 (Homo sapiens) (Q9BV86 whole entry, looked up): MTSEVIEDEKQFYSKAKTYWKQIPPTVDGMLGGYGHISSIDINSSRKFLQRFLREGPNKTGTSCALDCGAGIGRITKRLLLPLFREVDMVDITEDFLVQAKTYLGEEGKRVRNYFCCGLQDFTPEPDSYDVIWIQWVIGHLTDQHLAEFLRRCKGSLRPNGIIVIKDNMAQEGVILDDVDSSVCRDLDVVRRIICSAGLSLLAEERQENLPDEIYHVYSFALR
Sequence of Cytochrome P450 2C19 (Homo sapiens) (P33261 whole entry, looked up): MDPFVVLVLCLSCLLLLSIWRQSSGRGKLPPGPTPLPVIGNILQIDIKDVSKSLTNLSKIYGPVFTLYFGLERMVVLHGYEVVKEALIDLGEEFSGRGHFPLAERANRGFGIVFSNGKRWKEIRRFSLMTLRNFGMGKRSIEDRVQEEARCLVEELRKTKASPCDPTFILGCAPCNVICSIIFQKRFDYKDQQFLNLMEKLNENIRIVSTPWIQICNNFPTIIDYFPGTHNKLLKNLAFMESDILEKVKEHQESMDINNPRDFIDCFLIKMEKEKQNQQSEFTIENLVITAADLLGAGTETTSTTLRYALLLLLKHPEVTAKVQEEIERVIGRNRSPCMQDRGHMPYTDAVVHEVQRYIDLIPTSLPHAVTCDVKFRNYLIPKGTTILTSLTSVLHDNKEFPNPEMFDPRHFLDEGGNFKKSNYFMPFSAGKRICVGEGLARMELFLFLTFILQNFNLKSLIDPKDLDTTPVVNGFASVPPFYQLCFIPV
Sequence of DNA repair nuclease/redox regulator APEX1 (Homo sapiens) (P27695 whole entry, looked up): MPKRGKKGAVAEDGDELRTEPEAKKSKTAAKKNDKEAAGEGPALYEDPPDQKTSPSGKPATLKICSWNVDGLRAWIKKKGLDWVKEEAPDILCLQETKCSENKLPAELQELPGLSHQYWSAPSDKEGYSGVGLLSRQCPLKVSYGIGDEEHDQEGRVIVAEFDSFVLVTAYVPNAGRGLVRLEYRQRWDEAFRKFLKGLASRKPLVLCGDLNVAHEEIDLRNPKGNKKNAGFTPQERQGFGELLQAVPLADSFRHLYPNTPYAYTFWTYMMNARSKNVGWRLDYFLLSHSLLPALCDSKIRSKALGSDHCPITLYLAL
Sequence of DNA dC->dU-editing enzyme APOBEC-3G (Homo sapiens) (Q9HC16 whole entry, looked up): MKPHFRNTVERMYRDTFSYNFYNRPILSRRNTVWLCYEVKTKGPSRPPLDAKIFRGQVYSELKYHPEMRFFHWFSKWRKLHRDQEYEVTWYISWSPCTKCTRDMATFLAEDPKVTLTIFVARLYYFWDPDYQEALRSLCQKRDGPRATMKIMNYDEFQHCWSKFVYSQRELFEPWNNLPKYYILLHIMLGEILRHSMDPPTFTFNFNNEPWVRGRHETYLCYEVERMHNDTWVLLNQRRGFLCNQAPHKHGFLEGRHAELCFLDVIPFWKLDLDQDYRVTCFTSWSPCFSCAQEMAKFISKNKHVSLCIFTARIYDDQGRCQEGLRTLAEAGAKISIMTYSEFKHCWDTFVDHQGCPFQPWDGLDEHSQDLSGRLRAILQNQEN

Turning to `c1cncc([C@@H]2CCCCN2)c1`, the Potency in [1] was 2000 nM (active).
With `CN(C)Cc1c[nH]c2ccccc12`, the Potency entry in [2], in assay [4], in assay [5] and in assay [6] was “inactive” in each case. Besides, in assay [3], the Potency is 158 nM (active) and 10 µM (active).
In the case of `NCCc1ccccc1`, the Potency result in [7], in [8], in [9] and in assay [10] was “inactive” in each case.
For the molecule `CC(=O)OCC1=C(C(=O)[O-])N2C(=O)[C@@H](NC(=O)CCC[C@@H](N)C(=O)[O-])[C@H]2SC1.[Zn+2]`, the Potency result in assay [11], in [12], in [13], in assay [16], in assay [17] and in assay [18] was “inactive” each time. For the same molecule, the result in assay [14], in [15] and in assay [19] was inactive.
With `CC(=O)[C@H]1CC[C@H]2[C@@H]3CCC4=CC(=O)CC[C@]4(C)[C@H]3CC[C@]12C`, the Potency result in assay [20] was “inactive”.
Take `CC(C)COC(=O)OCN1C(=O)CN(CCN2CC(=O)N(COC(=O)OCC(C)C)C(=O)C2)CC1=O`: in assay [20], the Potency entry is “inactive”.

The values above are taken from PubChem BioAssay (NCATS).
